Inconclusive results are not listed. Calls of active or inactive are those of the source. Calls follow the shape of the dose curve; as a rule, active = well fitted cell-killing curve with a large enough effect; inconclusive = small, poorly fitted or top-dose-only effect, or effect the other way; inactive = flat fitted curve, though single readings scatter.
What was measured:
Test in all cases: Primary qHTS to identify gynecologic anti-cancer compounds using libraries of approved drugs and bioactive compounds (AID 1345084); also: nearly all actives have a fitted effect of over 55% in size
C33A = settings: Gynecologic cancer cell panel viability, ATPlite luminescence, 48 h; series mostly up to 57.5 µM
Procedure, shortened: (§1)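 Cells, 1,000 per well, were allowed to settle for 16 h at 37 C before compound addition. Five concentrations were tested for 48 h, and viability was read by ATPlite luminescence after 15 min at room temperature.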

CAOV3 = settings: Gynecologic cancer cell panel viability, ATPlite luminescence, 48 h; series mostly up to 57.5 µM
Procedure, shortened: as §1

CASKI = settings: Gynecologic cancer cell panel viability, ATPlite luminescence, 48 h; series mostly up to 57.5 µM
Procedure, shortened: as §1

Es-2 = settings: Gynecologic cancer cell panel viability, ATPlite luminescence, 48 h; series mostly up to 57.5 µM
Procedure, shortened: as §1

HeLa = settings: Gynecologic cancer cell panel viability, ATPlite luminescence, 48 h; series mostly up to 57.5 µM
Procedure, shortened: as §1

Hek293T = settings: Gynecologic cancer cell panel viability, ATPlite luminescence, 48 h, control line for the selectivity index; series mostly up to 57.5 µM
Procedure, shortened: as §1

JEG-3 = settings: Gynecologic cancer cell panel viability, ATPlite luminescence, 48 h; series mostly up to 57.5 µM
Procedure, shortened: as §1

OV90 = settings: Gynecologic cancer cell panel viability, ATPlite luminescence, 48 h; series mostly up to 57.5 µM
Procedure, shortened: as §1

PA-1 = settings: Gynecologic cancer cell panel viability, ATPlite luminescence, 48 h; series mostly up to 57.5 µM
Procedure, shortened: as §1

SKOV3 = settings: Gynecologic cancer cell panel viability, ATPlite luminescence, 48 h; series mostly up to 57.5 µM
Procedure, shortened: as §1

Tov-21-G = settings: Gynecologic cancer cell panel viability, ATPlite luminescence, 48 h; series mostly up to 57.5 µM
Procedure, shortened: as §1

Tov112D = settings: Gynecologic cancer cell panel viability, ATPlite luminescence, 48 h; series mostly up to 57.5 µM
Procedure, shortened: as §1

Measured: Potency
Potency is read from the fitted curve at half-maximal effect.

CC1C=CC2CCCCC2C1CCC1CC(O)CC(=O)O1 (stereo not drawn)
inactive: C33A | CAOV3 | CASKI | Es-2 | HeLa | Hek293T | JEG-3 | OV90 | PA-1 | SKOV3 | Tov-21-G | Tov112D

CC(O)/C=C/C1(O)C(C)C(O[C@@H]2O[C@H](CO)[C@@H](O)[C@H](O)[C@H]2O)C(O)CC1(C)C (stereo partly drawn)
inactive: C33A | CAOV3 | CASKI | Es-2 | HeLa | Hek293T | JEG-3 | OV90 | PA-1 | SKOV3 | Tov-21-G | Tov112D

C=C1CCC2C(C)(C(=O)O)CCCC2(C)C1CC/C(=C\CO)CO (stereo not drawn)
inactive: C33A | CAOV3 | CASKI | Es-2 | HeLa | Hek293T | JEG-3 | OV90 | PA-1 | SKOV3 | Tov-21-G | Tov112D

C[C@@H]1O[C@@H](OC[C@H]2O[C@@H](Oc3cc(O)cc4c3C(=O)C(O)(Cc3ccc(O)cc3)O4)[C@H](O)[C@@H](O)[C@@H]2O)[C@H](O)[C@H](O)[C@H]1O (stereo partly drawn)
inactive: C33A | CAOV3 | CASKI | Es-2 | HeLa | Hek293T | JEG-3 | OV90 | PA-1 | SKOV3 | Tov-21-G | Tov112D

CC/C=C\CCO[C@@H]1O[C@H](CO)[C@@H](O)[C@H](O)[C@H]1O
inactive: C33A | CAOV3 | CASKI | Es-2 | HeLa | Hek293T | JEG-3 | OV90 | PA-1 | SKOV3 | Tov-21-G | Tov112D

CC1(O)CC(O)C2(O)C=COC(O[C@@H]3O[C@H](CO)[C@@H](O)[C@H](O)[C@H]3O)C12 (stereo partly drawn)
inactive: C33A | CAOV3 | CASKI | Es-2 | HeLa | Hek293T | JEG-3 | OV90 | PA-1 | SKOV3 | Tov-21-G | Tov112D

O=[N+]([O-])c1cn2c(n1)OCC(OCc1ccc(OC(F)(F)F)cc1)C2 (stereo not drawn)
inactive: C33A | CAOV3 | CASKI | Es-2 | HeLa | Hek293T | JEG-3 | OV90 | PA-1 | SKOV3 | Tov-21-G | Tov112D

Oc1ccc2nc(CN3CCC(Cc4ccccc4F)CC3)[nH]c2c1
inactive: C33A | CAOV3 | CASKI | Es-2 | HeLa | Hek293T | JEG-3 | OV90 | PA-1 | SKOV3 | Tov-21-G | Tov112D

CC(=O)O[C@H]1[C@@H](O)[C@H](O[C@H]2[C@@H]3C=CO[C@@H](O[C@H]4O[C@@H](CO)[C@H](O)[C@@H](O)[C@@H]4O)[C@@H]3[C@@]3(CO)O[C@@H]23)O[C@@H](C)[C@@H]1OC(=O)/C=C/c1ccccc1
inactive: C33A | CAOV3 | CASKI | Es-2 | HeLa | Hek293T | JEG-3 | OV90 | PA-1 | SKOV3 | Tov-21-G | Tov112D

OC1CCC(Nc2ncc3nc(Nc4c(F)cc(F)cc4F)n([C@H]4CCOC4)c3n2)CC1 (stereo partly drawn)
inactive: C33A | CAOV3 | CASKI | Es-2 | HeLa | Hek293T | JEG-3 | OV90 | PA-1 | SKOV3 | Tov-21-G | Tov112D

C[C@@H]1CN(Cc2ccccc2)C[C@H]1c1nc2c(cnn2C2CCOCC2)c(=O)[nH]1
inactive: C33A | CAOV3 | CASKI | Es-2 | HeLa | Hek293T | JEG-3 | OV90 | PA-1 | SKOV3 | Tov-21-G | Tov112D

C=C[C@H]1CN2CC[C@H]1C[C@@H]2C(O)c1ccnc2ccc(OC)cc12 (stereo partly drawn)
inactive: C33A | CAOV3 | CASKI | Es-2 | HeLa | Hek293T | JEG-3 | OV90 | PA-1 | SKOV3 | Tov-21-G | Tov112D

C[C@@H]1CCC/C=C/[C@H]2CC(=O)C[C@@H]2[C@@H](O)/C=C/C(=O)O1
active: OV90 20 µM
inactive: C33A | CAOV3 | CASKI | Es-2 | HeLa | Hek293T | JEG-3 | PA-1 | SKOV3 | Tov-21-G | Tov112D

O=C(OC[C@H]1O[C@H](O[C@]2(CO)O[C@H](CO)[C@@H](O)[C@@H]2O)[C@H](O)[C@@H](O)[C@@H]1O)c1ccccc1
inactive: C33A | CAOV3 | CASKI | Es-2 | HeLa | Hek293T | JEG-3 | OV90 | PA-1 | SKOV3 | Tov-21-G | Tov112D
